# Screening data (PubChem BioAssay)
# Rev-erbA mod: modulates human Rev-erb alpha binding to DNA; P20393; Rev-erbα–FITC-DNA binding, fluorescence polarization, 90 min; activity, % at 10 µM; 370,000 compounds, 0.79% hits; AID 1259318;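 active means activity above about 14%, limit read from the data; passing the limit was not always enough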;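 further: 0% = DMSO wells with 35 nM protein and 100% = DMSO wells with 750 nM protein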
# PP5 primary: blocks human protein phosphatase 5 activity; P53041; purified PP5c, OMFP substrate fluorescence; inhibition, % at 6.7 µM; 320,000 compounds, 0.18% hits;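 active means inhibition above the campaign's mean inhibition across all tested compounds plus 3 SD, cut at about 9.5% in these data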;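 further: 0% = DMSO only and 100% = 100 µM cantharidin control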
# PP1 inh: counter-screen for PP5 inhibitors: inhibitors of human PP1-alpha. inhibition, % at 6.7 µM. AID 2235. 320,000 compounds, 0.9% hits. purified PP1alpha, OMFP fluorescence;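 active means inhibition above the mean inhibition of all tested compounds plus 3 SD, computed separately for each screening campaign, cut at about 15% in these data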
# GASC-1 inh: blocks human GASC-1 demethylase activity | 330,000 compounds, 0.069% hits | GST-JMJD2C(1-420) H3K9me3 demethylation, DELFIA europium | Q9H3R0 | inhibition, % at 2.35 µM;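 active means more than half of a compound's replicate wells show inhibition beyond 50%, single wells judged on their own value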;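 further: signal counts dimethyl H3K9 product captured on neutravidin plate; 0% = median of DMSO wells and 100% = 0.3 times that DMSO median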
# Target sequence (Q9H3R0 1-420 limits assumed): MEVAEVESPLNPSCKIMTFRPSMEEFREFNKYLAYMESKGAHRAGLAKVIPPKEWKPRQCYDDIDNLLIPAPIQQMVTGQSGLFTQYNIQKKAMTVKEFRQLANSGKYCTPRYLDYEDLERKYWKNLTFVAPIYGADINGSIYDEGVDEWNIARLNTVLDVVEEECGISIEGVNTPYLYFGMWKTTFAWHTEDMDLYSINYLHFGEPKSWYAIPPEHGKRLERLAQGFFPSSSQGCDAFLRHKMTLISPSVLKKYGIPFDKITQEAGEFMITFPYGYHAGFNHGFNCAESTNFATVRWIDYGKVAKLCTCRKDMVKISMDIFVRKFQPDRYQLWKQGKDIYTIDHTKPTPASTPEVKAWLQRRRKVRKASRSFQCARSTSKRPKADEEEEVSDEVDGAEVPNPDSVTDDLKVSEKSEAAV
# KLK7 zymogen act: activates the human kallikrein-7 zymogen | 370,000 compounds, 0.9% hits | activation, % at 7 µM | purified proKLK7, EDANS-DABCYL substrate fluorescence; 100% is mature enzyme control, 0% vehicle;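 active means activation above the mean of all tested compounds plus 3 SD, computed per campaign excluding outliers beyond control limits, cut at about 13% in these data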
# Target sequence (P49862 whole entry, looked up): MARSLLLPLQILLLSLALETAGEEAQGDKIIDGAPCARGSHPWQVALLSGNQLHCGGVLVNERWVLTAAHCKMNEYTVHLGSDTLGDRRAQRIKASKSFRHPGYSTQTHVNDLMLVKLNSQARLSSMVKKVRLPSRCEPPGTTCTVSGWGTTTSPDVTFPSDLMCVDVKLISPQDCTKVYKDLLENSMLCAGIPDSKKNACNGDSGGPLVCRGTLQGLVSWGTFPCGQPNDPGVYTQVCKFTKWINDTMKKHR
# PG9 Ab binder: small molecules binding HIV-1 gp120 antibody PG9. 360,000 compounds, 0.43% hits. TR-FRET gp120-PG9 antibody binding. inhibition, % at 6.7 µM. AID 624416; in the data active means inhibition above about 8.5%
# proKLK7 act conf: confirmation of human kallikrein-7 zymogen activators; shares compounds with KLK7 zymogen act; purified proKLK7, EDANS-DABCYL substrate fluorescence; scaled: vehicle 0, mature enzyme 100; activation, % at 7 µM; 3,200 compounds, 68% hits; AID 686949;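 active means activation, as change over the incubation, above the mean of all tested compounds plus 3 SD, cut at about 13% in these data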
# EDANS interfere: fluorescence interference counter-screen for KLK7 activators; 3,200 compounds, 80% hits; AID 686952; shares compounds with KLK7 zymogen act; EDANS-DABCYL substrate fluorescence interference, no enzyme, 4 h; solvent 0%, active enzyme control 100%; activation, % at 7 µM;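 active means activation above the all-compound mean plus 3 SD, ignoring values outside control-based bounds, cut at about 4.8% in these data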;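 further: value is the 4 h activation minus the activation read at time zero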
# EDANS interf: EDANS fluorescence interference in dose response, no enzyme; shares compounds with KLK7 zymogen act; 250 compounds, 20% hits; EDANS-DABCYL peptide fluorescence interference; AID 720493; EC50, µM;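 active means compounds that raise the fluorescence signal in this interference counterscreen, with EC50 at or below 10 µM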;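 further: intact quenched peptide substrate alone read at 355 nm excitation and 520 nm emission; signal is fluorescence gain from T0 to T4 after four hours at room temperature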
# An asterisk follows results filed as active; i = inactive; / = no result given. This is a sample that favours compounds with a hit; in the whole collection about 2.8% have one here.
SMILES,Rev-erbA mod,PP5 primary,PP1 inh,GASC-1 inh,KLK7 zymogen act,PG9 Ab binder,proKLK7 act conf,EDANS interfere,others
CCCCN1C2=C(C(=O)CC(C)(C)C2)C(c2ccccc2)C2=C1c1ccccc1C2=O (centres undefined),0.8,0.9,0.5,-9.4,0.2,-1.2,/,/,
CNC(=S)NNC(=O)c1sc2cc(C(F)(F)F)cnc2c1-c1cccnc1,-3.4,0.3,-2.4,11.3,13.8*,-5.0,15.7*,22.0*,
O=C1/C(=C\c2cc([N+](=O)[O-])ccc2O)SC(=S)N1Cc1ccc(Cl)cc1,20.1,-0.8,6.9,-11.0,0.2,3.1,/,/,
c1cc(-c2ccc(N3CCOCC3)cc2)n2cnnc2c1,-6.8,/,/,/,66.9*,0.1,69.4*,67.2*,
CCN1CCN(Cc2c(O)ccc3c2O/C(=C\C=C\c2ccccc2)C3=O)CC1,1.0,2.0,5.8,-6.6,5.4,-11.9,/,/,
CCC(C)N(C(=O)CNc1nnnn1-c1ccccc1)C(C)CC (centres undefined),1.6,/,/,/,0.3,/,/,/,
COc1ccc2c3c([nH]c2c1)[C@H]1C[C@H]2[C@H](C[C@@H](O)[C@H](OC)[C@H]2C(=O)O)CN1CC3,-1.6,-1.0,-6.2,/,40.0*,-0.7,7.9,10.7*,
O=C1N(CC[C@@H](O)c2ccccc2)CCC12CCC(c1ccccc1)CC2 (some centres undefined),3.0,/,/,/,/,/,/,/,
CCn1c(=O)c2cc(C(=O)NCCCOC)sc2c2ccccc21,0.7,2.6,2.2,-0.2,15.4*,-0.4,-10.5,-14.2,
CCOC(=O)c1cc2c(=O)n3ccccc3nc2n(CCCOC)c1=NC(=O)C(C)(C)C,2.2,4.3,0.9,1.2,22.0*,-2.0,15.5*,14.9*,
CC(=O)CCN1CCSCCS1(=O)=O,1.5,/,/,/,0.3,-1.6,/,/,
O=c1c2cc(N3CCOCC3)ccc2[nH]c(=S)n1CCCN1CCCC1,-9.8,3.2,-0.6,-13.1,114.2*,-0.1,25.5*,27.4*,
CCCc1ccc(-c2cc(C(=O)NN3CCOCC3)c3ccccc3n2)cc1,-0.5,2.3,-1.7,-5.1,-0.1,-1.8,/,/,
CCOC(=O)c1c(-c2ccccc2)oc2ccc(OCC(=O)NNC(=O)CCCC(=O)O)cc12,1.0,/,/,-5.3,13.2*,3.3,-24.2,-36.6,
O=S1(=O)c2ccc(Br)cc2OC[C@H](Cc2ccccc2)N1Cc1cn(Cc2ccc(Cl)cc2)nn1,-2.0,/,/,/,0.1,/,/,/,
Clc1ccc(-c2cc(-c3nnc4sc(Cc5cccs5)nn34)[nH]n2)cc1,0.4,/,/,/,0.1,/,/,/,
NS(=O)(=O)c1ccc(OCCCN2CCC(C(O)(c3ccccc3)c3ccccc3)CC2)cc1,5.1,/,/,/,-0.8,1.1,/,/,
COC(=O)C1=C(C)N(C)C(=NCc2cccc(C(F)(F)F)c2)NC1c1ccccc1 (centres undefined),0.1,/,/,/,-0.2,1.7,/,/,
CCOc1c2ccc(C(=O)NCc3ccc(OC)cc3)cc2nn1CCOC,-1.7,3.1,-4.7,1.8,13.2*,-0.3,-4.3,-5.0,
N#CC1=C(N)Oc2cc(N)ccc2C1c1ccccc1Cl (centres undefined),5.0,/,/,5.1,19.9*,-1.7,4.1,5.8*,
CCCc1cc(=O)oc2c(CN3CCN(C)CC3)c(O)ccc12,0.3,-0.8,-1.8,-2.1,45.7*,0.9,66.4*,74.9*,
S=c1[nH]nc(-c2cc3c(s2)-c2ccccc2CC3)o1,-4.8,3.3,3.1,9.3,38.8*,3.5,70.0*,69.6*,
N#Cc1cnn2c(-c3ccccc3)ccnc12,-4.1,2.3,-0.8,8.1,44.7*,1.4,58.5*,66.4*,
CCN1CCN(S(=O)(=O)c2ccc(Cl)c(C(=O)Nc3ccccc3N3CCCC3)c2)CC1,-3.2,3.4,-0.6,-2.4,-0.5,-4.0,/,/,
CN(C)Cc1c(O)ccc2c(-c3ccccc3)cc(=O)oc12,4.8,2.4,-2.4,-5.0,12.8*,-1.7,25.9*,25.5*,
SMILES,Rev-erbA mod,PP5 primary,PP1 inh,GASC-1 inh,KLK7 zymogen act,PG9 Ab binder,proKLK7 act conf,EDANS interfere,others
COC(=O)c1c(NC(=O)COC(=O)CCNS(=O)(=O)c2ccc(NC(C)=O)cc2)sc(C)c1C,2.7,-0.7,-4.9,6.1,0.4,0.8,/,/,
CCCCCCCCNS(=O)(=O)/C=C/c1ccc(OC)cc1CNC(=O)OC(C)(C)C,-3.4,/,/,/,0.8,/,/,/,
CN(Cc1ccccc1)C(=O)c1cccc(NC(=O)Cc2cccc(NC(=O)C3CCN(C(=O)CCc4ccccc4)CC3)c2)c1,3.3,/,/,/,0.7,-1.7,/,/,
CN(C)c1ccc(-c2nc3cc(N)ccc3o2)cc1,-2.8,/,/,-4.6,23.4*,5.2,9.5,24.1*,
Cc1coc2c1c(C)cc1oc(=O)c(CC(=O)NCCCCCC(=O)O)c(C)c12,-1.1,3.0,0.6,4.9,18.4*,0.8,34.2*,28.5*,EDANS interf=>69.5
CC(=O)OC(C)OC(=O)C(C)c1ccc(-c2ccccc2)c(F)c1 (centres undefined),-2.7,/,/,/,/,/,/,/,
O=C(NC1CCCC1)[C@@H]1CCCN1C(=O)[C@@H](NS(=O)(=O)c1ccc(F)cc1F)c1ccccc1,-5.9,/,/,/,0.1,-0.9,/,/,
CN1CCN(C(=O)CSc2nc(-c3cccs3)cc(-c3cccs3)c2C#N)CC1,/,1.4,-2.1,15.1,/,/,/,/,
C[C@H]1[C@@H](OC(=O)Nc2ccccc2C(F)(F)F)CC[C@@]23CCCN2C(=O)CCC[C@@H]13,2.1,/,/,/,/,/,/,/,
CC(C)C[C@H](NC(=O)c1nc[nH]c1C(=O)NCC(=O)OC(C)(C)C)C(=O)OC(C)(C)C,1.3,7.8,8.1,-3.8,0.0,0.7,/,/,
COC(=O)c1cc(NC(=O)NC2CCCCN(Cc3ccc(Cl)cc3)C2=O)cc(C(=O)OC)c1 (centres undefined),5.3,/,/,/,0.6,/,/,/,
COc1ccc(-c2nnc3sc(-c4ccccn4)nn23)cc1,/,-1.1,-1.9,-16.2,/,/,/,/,
CC(=O)Nc1nc2ncccn2c1-c1ccc(C)cc1,4.0,/,/,/,22.5*,/,48.5*,49.6*,
CCC(C)NC(=O)c1cc2c(=O)[nH]c3ccc(C)cc3c2s1 (centres undefined),2.0,1.6,7.5,-20.2,34.7*,-1.4,-16.1,-16.7,
COc1ccc([C@H](C#Cc2ccccc2)CC(=O)O)cc1OC1CCCC1,-6.4,/,/,/,0.0,/,/,/,
O=C1CC(N(O)c2ccccc2)C(=O)N1c1cc(Cl)cc(Cl)c1 (centres undefined),-2.2,3.3,0.6,7.5,47.8*,-1.6,645.3*,616.9*,
